Consider 10 molecules from PubChem BioAssay (NCI).

Molecules are shown by their SMILES. Compounds without any hit were thinned out: in the full panel of roughly 79,000, 15% have a hit. Unmarked numbers belong to inactive results. Activity calls are given as the source filed them. Rule as the data show it: active = growth inhibition above about 70%; inactive = the rest.

A short description of experiment [1]: NCI Yeast Anticancer Drug Screen. Data for the rad50 strain (AID 155).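 Also: 0% = growth of vehicle-only cultures of the same strain.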 Particulars: S. cerevisiae rad50 strain growth inhibition, stronger effect = higher value. Put shortly: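 Relative growth inhibition (compound vs vehicle) was measured in yeast with a defined repair-gene alteration.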
Experiment [2] in a line: NCI Yeast Anticancer Drug Screen. Data for the mec2-1 strain (AID 157). To be noted: S. cerevisiae mec2-1 strain, stronger effect = higher value. The essentials:
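Mutant yeast (mec2-1) grown with compound; growth inhibition relative to vehicle control reported.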

A short description of experiment [3]: NCI Yeast Anticancer Drug Screen. Data for the sgs1 mgt1 strain (AID 161).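 Also: 0% = growth of cultures given vehicle only.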 Particulars: S. cerevisiae sgs1 mgt1 strain, stronger effect = higher value. The essentials:
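Percent growth inhibition was derived by comparing compound-exposed mutant yeast with vehicle-exposed cultures. The strain carries alterations in DNA damage repair.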

A short description of experiment [4]: NCI Yeast Anticancer Drug Screen. Data for the cln2 rad14 strain (AID 165).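 Also: 0% = growth equal to vehicle treated cultures.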 Particulars: S. cerevisiae cln2 rad14 strain, stronger effect = higher value. The essentials: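 Readout is yeast growth inhibition versus vehicle-treated controls, using a strain with cln2 and rad14 alterations exposed to compound.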
Experiment [5] in a line: NCI Yeast Anticancer Drug Screen. Data for the bub3 strain (AID 167). To be noted: S. cerevisiae bub3 mutant strain, stronger effect = higher value. The essentials:
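Screening used yeast with an engineered genetic alteration affecting cell cycle control. Compound-exposed cultures were compared with vehicle cultures, and reduced growth was taken as inhibition.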

A short description of experiment [6]: NCI Yeast Anticancer Drug Screen. Data for the mlh1 rad18 strain (AID 175). To be noted: S. cerevisiae mlh1 rad18 strain growth inhibition, stronger effect = higher value. The essentials: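 Genetically defined yeast (DNA repair-deficient) exposed to compounds; growth inhibition determined relative to vehicle.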
Setting [7] is: at 5.0 µM (retest, dose inferred, filed as 0.5).
The mark [8] stands for this setting: at 50.0 µM (retest, dose inferred, filed as 5.0).

Consider `CC(O)CCCOC(c1ccccc1)(c1ccccc1)c1ccccc1` (stereo not given), for which the growth inhibition in experiment [1] (setting [7]) is 19%; in experiment [1] (setting [8]) it was 97% (active); in experiment [1] (at 50.0 µM), 86.5% (active); in experiment [2] (setting [7]), 9%; in experiment [2] (setting [8]), 97% (active); in experiment [2] (at 50.0 µM), 83.8% (active). In addition, the growth inhibition in experiment [3] (setting [7]) was 17%; in experiment [3] (setting [8]), 95% (active); in experiment [3] (at 50.0 µM), 80.8% (active); in experiment [4] (setting [7]), 15%; in experiment [4] (setting [8]) it was 94% (active); in experiment [4] (at 50.0 µM), 82.7% (active). Also, the growth inhibition was 28% in experiment [5] (setting [7]); 93% (active) in experiment [5] (setting [8]); 80.5% (active) in experiment [5] (at 50.0 µM); 19% in experiment [6] (setting [7]); 96% (active) in experiment [6] (setting [8]); 84.4% (active) in experiment [6] (at 50.0 µM).

`CC(=O)Nc1c([N+](=O)[O-])cc2c3c(cccc13)C=C2`: the growth inhibition was 3% in experiment [1] (setting [7]); 77% (active) in experiment [1] (setting [8]); 24.8% in experiment [1] (at 50.0 µM); 1% in experiment [2] (setting [7]); 47% in experiment [2] (setting [8]); 16.1% in experiment [2] (at 50.0 µM). Besides, the growth inhibition in experiment [3] (setting [7]) is 6%; in experiment [3] (setting [8]) it was 56%; in experiment [3] (at 50.0 µM) it was 9.8%; in experiment [4] (setting [7]), 6%; in experiment [4] (setting [8]), 77% (active); in experiment [4] (at 50.0 µM), 74.9% (active). Besides, the growth inhibition is 3% in experiment [5] (setting [7]); 23% in experiment [5] (setting [8]); -17.2% in experiment [5] (at 50.0 µM); 31% in experiment [6] (setting [7]); 94% (active) in experiment [6] (setting [8]); 67.8% in experiment [6] (at 50.0 µM).

Consider `C=Cc1cc(=O)oc2cc(OC)ccc12`, for which the growth inhibition in experiment [1] (setting [7]) was 20%; in experiment [1] (setting [8]), 98% (active); in experiment [1] (at 50.0 µM), 71.4% (active); in experiment [2] (setting [7]), 22%; in experiment [2] (setting [8]), 99% (active); in experiment [2] (at 50.0 µM), 86.2% (active). Also, the growth inhibition was 22% in experiment [3] (setting [7]); 98% (active) in experiment [3] (setting [8]); 61.2% in experiment [3] (at 50.0 µM); 14% in experiment [4] (setting [7]); 99% (active) in experiment [4] (setting [8]); 72.2% (active) in experiment [4] (at 50.0 µM). For the same molecule, the growth inhibition in experiment [5] (setting [7]) is 14%; in experiment [5] (setting [8]) it was 98% (active); in experiment [5] (at 50.0 µM), 93.2% (active); in experiment [6] (setting [7]), 30%; in experiment [6] (setting [8]), 98% (active); in experiment [6] (at 50.0 µM), 93.8% (active).

As for `Cc1ccccc1NC(=S)N/N=C(/c1ccccc1)c1ccccn1`, the growth inhibition in experiment [1] (setting [7]) is 5%; in experiment [1] (setting [8]), 94% (active); in experiment [1] (at 50.0 µM) it was 53.9%; in experiment [2] (setting [7]), -17%; in experiment [2] (setting [8]), 92% (active); in experiment [2] (at 50.0 µM), 61%. The growth inhibition in experiment [3] (setting [7]) was 26%; in experiment [3] (setting [8]), 92% (active); in experiment [3] (at 50.0 µM), 69.7%; in experiment [4] (setting [7]), -38%; in experiment [4] (setting [8]), 91% (active); in experiment [4] (at 50.0 µM), 68.4%. Further, the growth inhibition in experiment [5] (setting [7]) is -47%; in experiment [5] (setting [8]), 92% (active); in experiment [5] (at 50.0 µM) it was 76.3% (active); in experiment [6] (setting [7]), 26%; in experiment [6] (setting [8]) it was 92% (active); in experiment [6] (at 50.0 µM), 75.4% (active).

Turning to `S=C(NC(=S)Nc1ccccc1)Nc1ccccc1`, the growth inhibition in experiment [1] (setting [7]) is 0%; in experiment [1] (setting [8]) it was 29%; in experiment [1] (at 50.0 µM), 93.8% (active); in experiment [2] (setting [7]) it was -5%; in experiment [2] (setting [8]), 37%; in experiment [2] (at 50.0 µM), 82.9% (active). For the same molecule, the growth inhibition in experiment [3] (setting [7]) is 7%; in experiment [3] (setting [8]), 69%; in experiment [3] (at 50.0 µM), 96.3% (active); in experiment [4] (setting [7]), -8%; in experiment [4] (setting [8]) it was 8%; in experiment [4] (at 50.0 µM), 91.7% (active). The growth inhibition in experiment [5] (setting [7]) was -1%; in experiment [5] (setting [8]), 21%; in experiment [5] (at 50.0 µM), 96.3% (active); in experiment [6] (setting [7]) it was 8%; in experiment [6] (setting [8]), 55%; in experiment [6] (at 50.0 µM), 95.3% (active).

Regarding `CCOC(=O)c1ccc(O)c(OC)c1`, the growth inhibition in experiment [1] (setting [7]) was -2%; in experiment [1] (setting [8]), 10%; in experiment [1] (at 50.0 µM), 2%; in experiment [2] (setting [7]) it was 7%; in experiment [2] (setting [8]), 3%; in experiment [2] (at 50.0 µM), 1.5%. The growth inhibition in experiment [3] (setting [7]) was 3%; in experiment [3] (setting [8]), 2%; in experiment [3] (at 50.0 µM), -18.6%; in experiment [4] (setting [7]), -5%; in experiment [4] (setting [8]) it was 5%; in experiment [4] (at 50.0 µM) it was -13.8%. The growth inhibition in experiment [5] (setting [7]) is 61%; in experiment [5] (setting [8]) it was 93% (active); in experiment [5] (at 50.0 µM) it was 90.2% (active); in experiment [6] (setting [7]) it was -3%; in experiment [6] (setting [8]), 0%; in experiment [6] (at 50.0 µM), -7.1%.

For `FC(F)(F)c1nc2cc(SSc3cc4nc(C(F)(F)F)[nH]c4cc3Cl)c(Cl)cc2[nH]1`, the growth inhibition in experiment [1] (setting [7]) is 1%; in experiment [1] (setting [8]), 51%; in experiment [1] (at 50.0 µM) it was 97.5% (active); in experiment [2] (setting [7]) it was -1%; in experiment [2] (setting [8]) it was 85% (active); in experiment [2] (at 50.0 µM), 93.2% (active). The growth inhibition in experiment [3] (setting [7]) was 0%; in experiment [3] (setting [8]), 87% (active); in experiment [3] (at 50.0 µM) it was 95% (active); in experiment [4] (setting [7]), -6%; in experiment [4] (setting [8]) it was 91% (active); in experiment [4] (at 50.0 µM), 65.8%. Also, the growth inhibition in experiment [5] (setting [7]) is -18%; in experiment [5] (setting [8]) it was 61%; in experiment [5] (at 50.0 µM), 97% (active); in experiment [6] (setting [7]), -12%; in experiment [6] (setting [8]), 97% (active); in experiment [6] (at 50.0 µM), 97.7% (active).

On to `COc1c(O)cc(C=O)cc1[N+](=O)[O-]`, for which the growth inhibition in experiment [1] (setting [7]) is -7%; in experiment [1] (setting [8]) it was 14%; in experiment [1] (at 50.0 µM) it was 7.3%; in experiment [2] (setting [7]), 1%; in experiment [2] (setting [8]), 12%; in experiment [2] (at 50.0 µM), 2.15%. Besides, the growth inhibition was -1% in experiment [3] (setting [7]); 11% in experiment [3] (setting [8]); 40.3% in experiment [3] (at 50.0 µM); 4% in experiment [4] (setting [7]); 20% in experiment [4] (setting [8]); 69.2% in experiment [4] (at 50.0 µM). Further, the growth inhibition in experiment [5] (setting [7]) was -1%; in experiment [5] (setting [8]) it was 1%; in experiment [5] (at 50.0 µM), -9.85%; in experiment [6] (setting [7]) it was -4%; in experiment [6] (setting [8]), 14%; in experiment [6] (at 50.0 µM), 8.1%.

For the molecule `Cc1ccc(/C=N/NS(=O)(=O)c2ccccc2)c(C)c1`, the growth inhibition is -27% in experiment [1] (setting [7]); 25% in experiment [1] (setting [8]); 30.6% in experiment [1] (at 50.0 µM); -10% in experiment [2] (setting [7]); 1% in experiment [2] (setting [8]); 18.9% in experiment [2] (at 50.0 µM). Further, the growth inhibition in experiment [3] (setting [7]) is 1%; in experiment [3] (setting [8]), 15%; in experiment [3] (at 50.0 µM), 15%; in experiment [4] (setting [7]), -23%; in experiment [4] (setting [8]), 42%; in experiment [4] (at 50.0 µM), -25.8%. For the same molecule, the growth inhibition in experiment [5] (setting [7]) is 3%; in experiment [5] (setting [8]) it was 41%; in experiment [5] (at 50.0 µM), 11.1%; in experiment [6] (setting [7]) it was -11%; in experiment [6] (setting [8]), 46%; in experiment [6] (at 50.0 µM), 36.9%.

`CS(=O)(=O)OC1C(O)C(n2cnc3c(N)ncnc32)C(O)C(OS(C)(=O)=O)C1OS(C)(=O)=O` (stereo not given): the growth inhibition is 0% in experiment [1] (setting [7]); -2% in experiment [1] (setting [8]); 0.05% in experiment [1] (at 50.0 µM); 1% in experiment [2] (setting [7]); -3% in experiment [2] (setting [8]); 57.5% in experiment [2] (at 50.0 µM). The growth inhibition was -2% in experiment [3] (setting [7]); -1% in experiment [3] (setting [8]); 3.8% in experiment [3] (at 50.0 µM); -1% in experiment [4] (setting [7]); 0% in experiment [4] (setting [8]); -7.9% in experiment [4] (at 50.0 µM). Moreover, the growth inhibition in experiment [5] (setting [7]) is -1%; in experiment [5] (setting [8]) it was -2%; in experiment [5] (at 50.0 µM) it was 40%; in experiment [6] (setting [7]), -1%; in experiment [6] (setting [8]) it was -1%; in experiment [6] (at 50.0 µM), 18.4%.
